CHO-K1 Ca ag: counter-screen for M1 agonists: effect in parental CHO-K1 cells. Fluo-8 calcium fluorescence; scaled to maximal ATP response, vehicle zero. activation, % at 3 µM. actives 0.48% (n = 360,000). AID 602248, 2012; in the data active means activation above about 15%;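 further: untransfected CHO-K1 host cells lacking M1 receptor as counterscreen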
M1 PAM: human M1 muscarinic receptor positive allosteric modulators, primary screen, CHO-K1 cells, Fluo-8 calcium fluorescence, 1536-well. Muscarinic acetylcholine receptor M1 (Homo sapiens), P11229. CHO-K1 hM1, ACh EC20; 0% = ACh EC20, 100% = maximal ACh. activation, % at 3 µM. actives 0.088% (n = 360,000); in the data active means activation above about 19%, passing the limit was not always enough
Target sequence (P11229 whole entry, looked up): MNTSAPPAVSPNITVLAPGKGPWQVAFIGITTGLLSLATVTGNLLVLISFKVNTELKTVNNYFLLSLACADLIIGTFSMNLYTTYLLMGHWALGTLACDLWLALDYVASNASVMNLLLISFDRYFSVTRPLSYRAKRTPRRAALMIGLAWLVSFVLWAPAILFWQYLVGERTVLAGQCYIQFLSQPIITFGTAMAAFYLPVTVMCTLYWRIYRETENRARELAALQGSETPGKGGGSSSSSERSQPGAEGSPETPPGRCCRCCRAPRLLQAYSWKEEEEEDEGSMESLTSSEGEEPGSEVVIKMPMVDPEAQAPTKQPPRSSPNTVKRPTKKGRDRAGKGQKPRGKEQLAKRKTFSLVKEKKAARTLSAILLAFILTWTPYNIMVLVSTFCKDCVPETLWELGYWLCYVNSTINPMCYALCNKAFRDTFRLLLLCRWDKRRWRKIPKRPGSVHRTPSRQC
CHO-K1 Ca antag: nonselective inhibitor or artifact in parental CHO-K1 cells; ATP-induced calcium, Fluo-8 fluorescence; inhibition, % at 3 µM; actives 0.6% (n = 360,000);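 active means inhibition above a per-plate cutoff, the plate's mean sample inhibition plus 3 SD, cut at about 24% in these data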;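 further: 0% = DMSO plus EC80 ATP and 100% = DMSO alone without ATP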
M1 ag: human M1 muscarinic receptor agonists, primary screen, Fluo-8 calcium fluorescence, CHO-K1 cells, HTS; Muscarinic acetylcholine receptor M1 (Homo sapiens), P11229; CHO-K1 hM1, agonist mode; 0% DMSO, 100% acetylcholine EC100; activation, % at 3 µM; actives 0.33% (n = 360,000); AID 588814, 2011;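 active means activation above the run's mean compound activation plus 3 SD, cut at about 16% in these data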;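 further: peak over basal fluorescence ratio within a 140 s kinetic read after compound addition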
CHO-K1 Ca PAM: nonselective calcium activators in parental CHO-K1 cells, primary screen, counter-screen for M1 PAM project, cell-based, Fluo-8 calcium fluorescence, full deck, 1536-well; ATP EC20; 0% at ATP EC20, 100% at ATP max; activation, % at 3 µM; actives 0.02% (n = 360,000); AID 602247, 2012;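 active means activation above the run cutoff, the mean activation of all test compounds plus 3 SD, cut at about 40% in these data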;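 further: peak over basal fluorescence ratio in a 140 s read after ATP addition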
M1 antag: human M1 muscarinic receptor antagonists, primary screen, CHO-K1 cells, Fluo-8 calcium fluorescence, 1536-well; AID 588852, 2011; Muscarinic acetylcholine receptor M1 (Homo sapiens), P11229; inhibition, % at 3 µM; actives 1.3% (n = 360,000); CHO-K1 hM1, ACh EC80 antagonist;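 active means percent inhibition above its own plate's cutoff, namely the mean of that plate's compound wells plus 3 SD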;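 further: peak over basal fluorescence ratio during 140 s after agonist addition; 0% = ACh EC80 plus DMSO and 100% = DMSO alone without agonist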
The depositor's hits bear a star; . = no result shown; ! = not active in a repeat. Hits are enriched below; roughly 2.4% of the tested compounds scored in any of these assays.

SMILES	CHO-K1 Ca ag	M1 PAM	CHO-K1 Ca antag	M1 ag	CHO-K1 Ca PAM	M1 antag
OC(C#CCN1CCCCC1)(c1ccccc1)c1ccccc1	2	-26	-9	-8	18	100*
CC(C)(C)S(=O)N1Cc2cc(C(=O)N3CCc4ccccc4C3)nc(-c3cccc(-c4cccnc4)c3)c2[C@@H]1CCO (some centres not stated)	2	-7	3	-10	21	15
CN(CC(=O)Nc1ccc(C(N)=O)cc1)CC(=O)Nc1ccccc1Br	1	5	2	4	-17	-7
COc1ccc(-n2nc(C(=O)NCC(=O)N3CCN(c4ccccn4)CC3)c3ccccc3c2=O)cc1	2	-7	9	-2	10	9
CCOC(=O)C1(CCOc2ccccc2)CCN(Cc2ccc(C(=O)OC)cc2)CC1	2	-23	1	-4	-3	42*
O=C(Nc1ccccc1Cl)N1CCN(c2ccc3nnc(-c4ccc(F)cc4)n3n2)CC1	0	-2	-16	-13	7	-3
COc1cccc(Oc2ccc3nnc(C(F)(F)F)n3n2)c1	0	8	14	-6	0	-6
Cc1c(N2C(=O)/C(=C\C3CC=CCC3)SC2=S)c(=O)n(-c2ccccc2)n1C (configuration not stated)	1	-26	-6	-8	-7	62*
CCOC(=O)CSc1ccc2nnc(-c3cccnc3)n2n1	0	4	-2	-1	5	-6
COCCC1CCCCN1C(=O)c1cc(COc2ccc(-n3cncn3)cc2)on1 (configuration not stated)	15	-4	25*	6	-17	31*
COc1cc([N+](=O)[O-])cc(/C=C2/SC(=S)N(Cc3ccccc3)C2=O)c1O	37*	-14	40*	38*	-6	51*
COC(=O)CN(c1cc([N+](=O)[O-])ccc1OC)S(C)(=O)=O	17*	9	8	-8	9	-10
CC12CN3CCN(CC(C3)/C1=N\NC(=O)Nc1cccc(Cl)c1)C2	0	5	2	-8	0	-3
COCCNC(=O)c1ccc2c(=O)n(CCCN3CCCC3=O)c(=S)[nH]c2c1	1	10	-13	-2	14	-9
Cc1nc(Nc2cccc(C(C)O)c2)c2nnn(Cc3ccc(F)cc3)c2n1 (configuration not stated)	7	-4	-13	-5	6	6
C#Cc1ccc(CN2CCC(C(=O)Nc3ccc(Oc4ccccc4)nc3)CC2)cc1	9	-2	-6	0	15	5
Cc1nn(-c2ccccc2)cc1/C=N/NC(N)=S	0	31*	0	5	11	-7
O=[N+]([O-])c1ccc(COc2ccc(CNc3ccccc3)cc2)cc1	10	-23	-3	-10	14	26*
COC(=O)CNC(=O)COC(=O)/C=C/c1ccc2ccccc2n1	16*	-5	13	-2	3	5
CCN(CC)CCC#CC(O)(c1ccccc1)C1CCCCC1 (configuration not stated)	3	-37	-20	-14	13	99*
Cc1cc(C)c(C)c(OCCCCN(C)Cc2ccccc2)c1	3	-29	-4	-7	24	65*
Cc1ccc(C(=O)N2CCN(S(=O)(=O)c3ccccc3)CC2)cc1	-1	-9	7	-6	-5	31*
O=C1[C@H](Oc2ccccc2)[C@@H](c2ccncc2)N1c1ccncc1	1	3	-8	0	20	-5
O=C(Cc1ccccc1[N+](=O)[O-])Nc1ccc2c(c1)OCCO2	0	3	-5	-9	19	10
Cc1ccc(-n2nc(C)c3c2OC(N)=C(C#N)C3c2ccc(C)o2)cc1 (configuration not stated)	0	-5	-2	-1	-7	-3
SMILES	CHO-K1 Ca ag	M1 PAM	CHO-K1 Ca antag	M1 ag	CHO-K1 Ca PAM	M1 antag
CC(=O)NCCC(=O)Nc1ncc(S(=O)(=O)c2ccc([N+](=O)[O-])cc2)s1	1	0	-1	1	4	3
Cc1noc(C)c1S(=O)(=O)Nc1ccc(C(=O)N2CCN(c3cccc(Cl)c3)CC2)cc1	17*	-16	1	3	-10	17
CCOC(=O)c1ccc(NC(=O)CSc2nc3cccnc3n2C)cc1	1	-8	34*	0	-8	19
CCC(C)Sc1cc(-c2nc3ccc(C)cn3c2NCc2ccccc2)ccc1OC (configuration not stated)	3	-29	25*!	-6	-17	63*
O=C(NCc1ccncc1)[C@@H]1CCCN1C(=O)[C@H]1CCCN1C(=O)c1cccc(Cl)c1	0	.	-4	.	-3	.
CCOCCCNC(=O)C1c2ccccc2Oc2ccccc21	1	5	-13	-6	20	-10
Cc1cc(C(=O)COC(=O)c2n[nH]c(=O)c3ccccc23)c(C)n1C	0	-12	6	-1	-7	28*
O=C(c1ccccc1)c1ccc2ccccc2c1	0	-1	-9	-6	5	-4
OCCN1CCN(c2ncnc3c2ncn3[C@H]2CN(Cc3cccnc3)C[C@@H](CO)O2)CC1	0	4	27*	-3	-11	-10
O=C(N1CCOCC1)N1[C@H](COCc2ccccc2)C=CS1(=O)=O	1	18	10	11	12	-14
CC1CCN(S(=O)(=O)c2ccc(Oc3ccc([N+](=O)[O-])cc3)cc2)CC1	5	-18	0	-6	-2	30*
O=C(Nc1ccc(C(=O)O)cc1)/C(=C\c1ccc([N+](=O)[O-])cc1)NC(=O)c1ccc(Br)cc1	-1	-9	28*	-3	-18	6
CN1C(=O)c2cccc3c(Cl)ccc(c23)C1=O	0	-2	-20	-4	18	-4
O=[N+]([O-])c1cc(S(=O)(=O)NCCN2CCOCC2)ccc1Sc1nnnn1-c1ccccc1	3	-27	-2	-13	23	62*
N[C@@H](C(=O)N[C@@H]1C(=O)N2C(C(=O)O)=C(Cl)CS[C@H]12)c1ccccc1	1	-3	-1	18*	12	-28

Source: PubChem (The Scripps Research Institute Molecular Screening Center)
